From paper PMC7819943, “Rice protein-binding microarrays: a tool to detect cis-acting elements near promoter regions in rice”
The full ranking holds about 68,000 sequences; the median of “fluorescence intensity (a.u.)” is about 9,100, and the highest 2% start at about 16,000. Only a selection was taken, and the highest values are over-represented in it overall.

Each sequence was assayed against OsWRKY34 (Oryza sativa, UniProt Q0JBA9 1-250) (assay: protein-binding microarray (RPBM); PBS, 2% BSA, 51.3 ng/ul salmon testes DNA, 50 uM zinc acetate, 200 nM TF, 25 C, 1 h; high values mean tight binding). Conditions: protein: recombinant; tags: N-terminal polyhistidine and DsRed monomer fusion (pET32a); label: CyDye5-dUTP incorporated in the synthesized complementary strand; 3' TTTTT single-stranded linker to array surface; dsDNA, one strand shown.
OsWRKY34, sequence (Q0JBA9 entry or part of it): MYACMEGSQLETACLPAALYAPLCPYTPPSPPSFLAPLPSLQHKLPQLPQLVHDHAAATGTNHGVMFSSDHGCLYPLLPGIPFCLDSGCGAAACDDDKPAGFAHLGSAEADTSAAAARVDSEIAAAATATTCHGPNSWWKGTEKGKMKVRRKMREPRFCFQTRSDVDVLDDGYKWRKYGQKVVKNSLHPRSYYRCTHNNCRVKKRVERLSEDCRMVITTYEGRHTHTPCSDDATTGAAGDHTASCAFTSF
In short: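 For the binding signal, per-feature fluorescence intensity was read in arbitrary units on an Axon 4000B scanner. Before scanning, a 2% BSA-blocked custom Agilent array made double-stranded with Cy5-dUTP was washed after 1 h at 25 °C with 200 nM protein and 50 µM zinc acetate. The proteins were Ni–NTA-purified transcription factors with N-terminal polyhistidine and DsRed fusions, expressed in E. coli BL21-CodonPlus.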
With “GGGGAAGGAGAAGAGGAAGGAGAGGGGAGGAGGAGGAGGGCGGAGTCACCTAGTGCAG” the binding signal was 8870 fluorescence intensity (a.u.).
In the case of “ATCCAATGGTATAATTTTTTTAGGGAAGGGTTTTTTTTTCCGGAGTCACCTAGTGCAG”, the binding signal was 12600 fluorescence intensity (a.u.).
With “GGGGCGGCAGTGGATGGCGGTTGGGCGGCGGTGCGGGGAGCGGAGTCACCTAGTGCAG” the binding signal was 12200 fluorescence intensity (a.u.).
For “ATCGGTGTTGACCTCCATATGCTGATCAGGCCCCATTTCCCGGAGTCACCTAGTGCAG”, the binding signal was 8140 fluorescence intensity (a.u.).
With “GGGTGGGGTGGGCCTGGGCTGATGCATGTTTGGCGCTTAGCGGAGTCACCTAGTGCAG” the binding signal was 21200 fluorescence intensity (a.u.).
With “TAAATCCACGACCCTTCAGCTATCTATCTCAGCTCCAATCCGGAGTCACCTAGTGCAG” the binding signal was 8170 fluorescence intensity (a.u.).
With “ATCATCACTCCATTGCCGCTGTATTTGTTGTCATCGTTTTCGGAGTCACCTAGTGCAG” the binding signal was 11200 fluorescence intensity (a.u.).
With “GAGGTGACGCTGCCGCCGGCGGTGGGCGGAGTGGGAGGGGCGGAGTCACCTAGTGCAG” the binding signal was 8390 fluorescence intensity (a.u.).
“CAATTTCGAGCTTCGTATCAGCATATGCTATTCCCTATTGCGGAGTCACCTAGTGCAG” was tested, and the binding signal was 10500 fluorescence intensity (a.u.).
In the case of “TCCACACACCCCGCTTGCTAACCAACCGTGACACGCAACCCGGAGTCACCTAGTGCAG”, the binding signal was 10100 fluorescence intensity (a.u.).
With “TTTTCTTGTTTGATTGACATAATGGGCCCTACATATTTTTCGGAGTCACCTAGTGCAG” the binding signal was 8440 fluorescence intensity (a.u.).
For “AATTTCGTTTTTAATACGCCCAGTGAAATTTGCTGTCTAGCGGAGTCACCTAGTGCAG”, the binding signal was 17500 fluorescence intensity (a.u.).
For “GCGGTGGTGGTGGGCTTAGTGGAGGCGGAGGCGGCTGAGGCGGAGTCACCTAGTGCAG”, the binding signal was 17400 fluorescence intensity (a.u.).
“AATTGACTTTTTTATGCTAATTTTCCCTCTAATTACTTGTCGGAGTCACCTAGTGCAG” was tested, and the binding signal was 18400 fluorescence intensity (a.u.).
In the case of “GGGGTGGCGGTGGCGGTGGTGGTGGTGGTGGTGGTGGAGTCGGAGTCACCTAGTGCAG”, the binding signal was 41600 fluorescence intensity (a.u.).
“CCAATATCACGTTGTCCTAGCTCTGCCAACGACTTCATCTCGGAGTCACCTAGTGCAG” was tested, and the binding signal was 8320 fluorescence intensity (a.u.).
For “ATGAGTTCCCAACCGCCACTTACATTAAGTACCACACTCCCGGAGTCACCTAGTGCAG”, the binding signal was 8660 fluorescence intensity (a.u.).
For “GGGGTGACATTTCAATTGTTTTTCTCTTATATTTGTAATCCGGAGTCACCTAGTGCAG”, the binding signal was 20100 fluorescence intensity (a.u.).
With “GTGTGGTCGTCGTGTCGGCGGCGGCGGCGGCGGCGGGAGGCGGAGTCACCTAGTGCAG” the binding signal was 14300 fluorescence intensity (a.u.).
“TCCGTATTTTAATGTATGACGCTGTTGACTTTCGACCTACCGGAGTCACCTAGTGCAG” was tested, and the binding signal was 13900 fluorescence intensity (a.u.).
For “TCGGTTTCATACGTGGGGTCTGTTGGTGGAGGTGTTGCCACGGAGTCACCTAGTGCAG”, the binding signal was 9440 fluorescence intensity (a.u.).
With “TGAGCCTTGCTCGTCGGCGGCGAGGTGGGGTGGGGCGGGGCGGAGTCACCTAGTGCAG” the binding signal was 20800 fluorescence intensity (a.u.).
“GCATATAATTAGTTTACCATGGCTTTAATCAATCATATGCCGGAGTCACCTAGTGCAG” was tested, and the binding signal was 29300 fluorescence intensity (a.u.).
In the case of “ACCTCTGTTTTCATGGGCTAGTGGCCCAGTACCTCACTGCCGGAGTCACCTAGTGCAG”, the binding signal was 8930 fluorescence intensity (a.u.).
With “ACTCCAGCATGATCCACAACACCACTCACCTCATGATTTTCGGAGTCACCTAGTGCAG” the binding signal was 8770 fluorescence intensity (a.u.).
With “AGGTACGCACGCGCGGTGGAGGAGGAGGAGGAGGAGGAGGCGGAGTCACCTAGTGCAG” the binding signal was 10900 fluorescence intensity (a.u.).
“AGACGAACAGTCAAATATGTGCTAAAAAGTCAACGGTGTCCGGAGTCACCTAGTGCAG” was tested, and the binding signal was 17500 fluorescence intensity (a.u.).
With “TAGCTCGTCTACTCCTAGCTCTCTCGTCCAATCCGGCCGGCGGAGTCACCTAGTGCAG” the binding signal was 8680 fluorescence intensity (a.u.).
With “ACATGGGAATTTTGGTGGGATGGGGATGGGGATGGGGAATCGGAGTCACCTAGTGCAG” the binding signal was 34000 fluorescence intensity (a.u.).
“GTGGAGTGCGGTGGACGGAGCGGCGGGGCGGGGCGGTCAGCGGAGTCACCTAGTGCAG” was tested, and the binding signal was 16700 fluorescence intensity (a.u.).
“TATTACTACCTTCATATTTTAATGTATGACGCCGTTGACTCGGAGTCACCTAGTGCAG” was tested, and the binding signal was 11900 fluorescence intensity (a.u.).
With “AGTCCATCTAATTCGGCTGCACTCTTTTTCCCCTGTGAAGCGGAGTCACCTAGTGCAG” the binding signal was 8530 fluorescence intensity (a.u.).
“ATCACGGGATTACACAGCAAAGTAGCAAAGCTAAATTTTACGGAGTCACCTAGTGCAG” was tested, and the binding signal was 63700 fluorescence intensity (a.u.).
With “AGAATGTTATACGGCGCTCGATCTATTATTCCGCACTCTACGGAGTCACCTAGTGCAG” the binding signal was 8130 fluorescence intensity (a.u.).
“TGGTCGGGTGTTTTTGTGATTGATGGTTTTGGTAGACGGGCGGAGTCACCTAGTGCAG” was tested, and the binding signal was 11200 fluorescence intensity (a.u.).
For “GTCACCAGTGTCCGCCAATAATTTGCACATCTTCTCATATCGGAGTCACCTAGTGCAG”, the binding signal was 10300 fluorescence intensity (a.u.).
In the case of “GAGACACCGACGCGTCACACCACCACGTCCGTTTCCGTACCGGAGTCACCTAGTGCAG”, the binding signal was 8300 fluorescence intensity (a.u.).
“AATTTTCCGTTTCTCCTTTTCTTGCTTTGTTTTTTCCTTGCGGAGTCACCTAGTGCAG” was tested, and the binding signal was 15200 fluorescence intensity (a.u.).
In the case of “CGTTGACTTTTTCTTACATGTTTGACCATTCGTCTTATTTCGGAGTCACCTAGTGCAG”, the binding signal was 35300 fluorescence intensity (a.u.).
For “AAAGTGCCGTATTTTTGTGTTTCTGTTGTAGTGGTAATTACGGAGTCACCTAGTGCAG”, the binding signal was 12000 fluorescence intensity (a.u.).
With “GTCGTTGATTTTTTTAAAAATGTTTAACCGTTCGTTTTATCGGAGTCACCTAGTGCAG” the binding signal was 8170 fluorescence intensity (a.u.).
“GCCCTCGTCGTCGTCCGACCACCCGATCCCGACGAGAACCCGGAGTCACCTAGTGCAG” was tested, and the binding signal was 8690 fluorescence intensity (a.u.).
With “TCGCCGTTCGCTGGTATATGCCGTTGTCTTGGAATCATCTCGGAGTCACCTAGTGCAG” the binding signal was 11100 fluorescence intensity (a.u.).
“AAATGTATTTATTTTTTTTCTACTCCCTCCGCCCCTTAATCGGAGTCACCTAGTGCAG” was tested, and the binding signal was 8590 fluorescence intensity (a.u.).
For “ATGTTTGACACCGTTGATTTTTTAACACATGTTTGACCGTCGGAGTCACCTAGTGCAG”, the binding signal was 9910 fluorescence intensity (a.u.).
In the case of “ATCGACCTCCATTTTAACGTACGACTCCCTAAGAGACCCGCGGAGTCACCTAGTGCAG”, the binding signal was 9660 fluorescence intensity (a.u.).
“TCTAGGTTCTGTTCTATTCGGTTCTAGGTTATCATATTTTCGGAGTCACCTAGTGCAG” was tested, and the binding signal was 12100 fluorescence intensity (a.u.).
With “TCCCACCCGCTGCCACCAAAACCCTCCCCGCGCCCGGTCCCGGAGTCACCTAGTGCAG” the binding signal was 10500 fluorescence intensity (a.u.).
With “TGCTCCGACCACTGCCCACCCCGCTCCACCGGCTAGAGAGCGGAGTCACCTAGTGCAG” the binding signal was 9120 fluorescence intensity (a.u.).
With “GCCGTGGTGGTGTGGGGATCGTGTTGTGGCGGCGGATTGGCGGAGTCACCTAGTGCAG” the binding signal was 8690 fluorescence intensity (a.u.).
With “GTATTATTGTCCCTTACATTGCTAACTCAATGTTGTATTACGGAGTCACCTAGTGCAG” the binding signal was 8130 fluorescence intensity (a.u.).
In the case of “CACAGCTTCTTAATTACTCCACCTTAATTAATCGATTAATCGGAGTCACCTAGTGCAG”, the binding signal was 8680 fluorescence intensity (a.u.).
In the case of “TTTTTCTCGTTTGCCGTGTCACCGCGTGAGTTGCGCGGGGCGGAGTCACCTAGTGCAG”, the binding signal was 11700 fluorescence intensity (a.u.).
In the case of “CCGTATTTGAATATATGACGCCGTTGACTTTTTAACTAATCGGAGTCACCTAGTGCAG”, the binding signal was 17900 fluorescence intensity (a.u.).
With “AATGTTTGACACCGTTGATTTTTTTAGCACATGTTTCACCCGGAGTCACCTAGTGCAG” the binding signal was 8960 fluorescence intensity (a.u.).
